“And” between values parts separate entries of the source, which are not always exact repeats. Equal entries are not always repeated. Where a structure was tested more than once in an assay, its records may differ in their call. The source made the active and inactive calls. Rule for the calls: active = hit-call score of the fitted dose curve at least 0.9, where 1 is the maximum; inactive = score below 0.9.

Assay [1] can be described thus: ATG_E_Box_CIS: Attagene CIS-FACTORIAL HepG2 Assay for human Enhancer Box (E-box) (AID 2282936). Particulars: HepG2 E-box cis-reporter transcription, actives raise or lower the signal. In a few lines:
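Measured 24 h post-dosing in HepG2 cells transfected with multiple cis-regulated reporter units, signal being reporter mRNA induction detected by fluorescent RT-PCR with capillary electrophoresis; gain or loss fitted against DMSO.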

Assay [2] is described as follows: ATG_M_61_CIS: Attagene CIS-FACTORIAL HepG2 Assay for M61 Transcription Factor (Internal Marker) (AID 2282937). The conditions noted are these: HepG2 Attagene CIS-FACTORIAL M61 internal marker reporter; actives raise or lower the signal. In a few lines: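 HepG2 cells transiently transfected with multiplexed cis-promoter reporter units reporting endogenous transcription factor activity, measured 24 h after dosing. Reporter mRNA quantified by RT-PCR and capillary electrophoresis; bidirectional fit against DMSO baseline.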

Assay [3] is described as follows: ATG_EGR_CIS: Attagene CIS-FACTORIAL HepG2 Assay for human Early Growth Response 1 (EGR1) (AID 2282938). Particulars: HepG2 Attagene CIS-FACTORIAL EGR reporter mRNA; actives raise or lower the signal. In a few lines: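 HepG2 cells transiently transfected with cis-element-driven multiplexed reporter units, dosed for 24 h. EGR1-element reporter mRNA quantified by RT-PCR, 6-FAM labelling, HpaI digestion and capillary electrophoresis; bidirectional fit versus DMSO.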

A short description of assay [4]: ATG_M_19_CIS: Attagene CIS-FACTORIAL HepG2 Assay for M19 Transcription Factor (Internal Marker) (AID 2282939). Particulars: HepG2 Attagene CIS-FACTORIAL M19 internal marker reporter; actives raise or lower the signal. In a few lines: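 Readout: fluorescent reporter-transcript fragments by capillary electrophoresis after RT-PCR. Human HepG2 liver cells carried transfected MRTU constructs reporting endogenous transcription-factor activity; exposure 24 h. Gain or loss of signal fitted relative to DMSO.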

Assay [5] is described as follows: ATG_Ets_CIS: Attagene CIS-FACTORIAL HepG2 Assay for human Erythroblast Transformation Specific (ETS) (AID 2282941). The conditions noted are these: HepG2 ETS cis-reporter transcription, actives raise or lower the signal. Summed up:
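RT-PCR/capillary electrophoresis fluorescence read-out of reporter mRNA; HepG2 transient multi-reporter transfection; 24 h compound exposure; gain or loss of signal fitted bidirectionally relative to DMSO.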

Assay [6] addresses Hepatocyte nuclear factor 3-beta (Homo sapiens) (UniProt Q9Y261). The assay is described as follows: ATG_FoxA2_CIS: Attagene CIS-FACTORIAL HepG2 Assay for human Forkhead box A2 (FOXA2) (AID 2282942). Particulars: HepG2 cis-reporter transcription factor activity, 24 h; actives raise or lower the signal. Summed up: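 HepG2 transiently transfected with a multiplexed cis-promoter reporter library read endogenous FOXA2 activity. After 24 h compound exposure, reporter mRNA was quantified by RT-PCR, HpaI digestion and capillary electrophoresis. Bidirectional fit against DMSO.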

Assay [7] is described as follows: ATG_FoxO_CIS: Attagene CIS-FACTORIAL HepG2 Assay for human Forkhead box O (FoxO) (AID 2282943). The conditions noted are these: HepG2 Attagene cis-reporter, FoxO element, mRNA; actives raise or lower the signal. In a few lines:
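HepG2 cells transiently transfected with cis-promoter-driven multiple reporter transcription units; 24 h after chemical dosing, reporter mRNA quantified by RT-PCR, fluorescent primer extension, HpaI digestion and capillary electrophoresis. Bidirectional fitting versus DMSO baseline.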

A short description of assay [8]: ATG_GATA_CIS: Attagene CIS-FACTORIAL HepG2 Assay for human GATA Binding Protein (AID 2282944). The conditions noted are these: HepG2 GATA cis-element reporter, Attagene multiplex mRNA; actives raise or lower the signal. In a few lines:
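Read-out: fluorescent reporter mRNA fragments resolved by capillary electrophoresis after RT-PCR. Human liver HepG2 cells carried transiently transfected cis-regulated reporter constructs; chemicals incubated 24 h; gain or loss of signal fitted relative to DMSO.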

In assay [9] the target is Bile acid receptor (Homo sapiens) (UniProt Q96RI1). The assay is described as follows: ATG_IR1_CIS: Attagene CIS-FACTORIAL HepG2 Assay for human Nuclear Receptor Subfamily 1 Group H Member 4 (NR1H4), IR1 submotif (AID 2282946). Particulars: IR1 reporter transcription, actives raise or lower the signal. Summed up: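 Readout: reporter transcript levels by RT-PCR with fluorescent capillary electrophoresis, from HepG2 cells transiently transfected with multiplexed cis-regulated reporters and dosed 24 h. Gain- or loss-of-signal fitted versus DMSO negative control.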

Assay [10] is described as follows: ATG_ISRE_CIS: Attagene CIS-FACTORIAL HepG2 Assay for human Interferon Regulatory Factor 1 (IRF1) binding to an Interferon-Stimulated Response Element (ISRE) (AID 2282948). Particulars: HepG2 ISRE cis-reporter (Attagene), mRNA transcription readout; actives raise or lower the signal. In a few lines:
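Read-out: fluorescent RT-PCR products resolved by capillary electrophoresis, reporting endogenous transcription factor activity via ISRE-driven reporter mRNA in transfected HepG2 cells dosed for 24 h; gain or loss fitted relative to DMSO.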

A short description of assay [11]: ATG_M_32_CIS: Attagene CIS-FACTORIAL HepG2 Assay for M32 Transcription Factor (Internal Marker) (AID 2282949).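 Note: background control marker of the multiplexed CIS panel rather than a real target.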 The conditions noted are these: HepG2 Attagene cis-factorial M32 reporter, mRNA; actives raise or lower the signal. Summed up: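 Using DMSO as baseline, bidirectional curve fits were applied to reporter mRNA signals. These came from transiently transfected HepG2 cells exposed for 24 h, with RNA analysed by RT-PCR, FAM primer extension, HpaI digestion and CE.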

The nature of assay [12]: ATG_M_06_CIS: Attagene CIS-FACTORIAL HepG2 Assay for M06 Transcription Factor (Internal Marker) (AID 2282950). Particulars: HepG2 Attagene CIS-FACTORIAL M06 internal marker reporter; actives raise or lower the signal. Summed up:
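Terse: HepG2, transient MRTU transfection (FuGene 6), 24 h dosing; total RNA, oligo(dT) RT, PCR, FAM label, HpaI cut, capillary electrophoresis; bidirectional fit vs DMSO baseline; background-control endpoint.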

The target in assay [13] is Hypoxia-inducible factor 1-alpha (Homo sapiens) (UniProt Q16665). In words: ATG_HIF1a_CIS: Attagene CIS-FACTORIAL HepG2 Assay for human Hypoxia Inducible Factor 1 (HIF1A) (AID 2282951). Particulars: HepG2 Attagene cis-factorial HIF1a reporter transcription; actives raise or lower the signal. In a few lines:
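HepG2 cells transiently transfected with multiple cis-regulated reporter transcription units measure endogenous transcription factor activity. After 24 h exposure, reporter mRNA is quantified by RT-PCR with 6-FAM labelling, HpaI digestion and capillary electrophoresis. Bidirectional fitting against DMSO.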

In assay [14] the target is Hepatocyte nuclear factor 6 (Homo sapiens) (UniProt Q9UBC0). In words: ATG_HNF6_CIS: Attagene CIS-FACTORIAL HepG2 Assay for human Hepatocyte Nuclear Factor 6 (HNF6) (AID 2282952). The conditions noted are these: HepG2 Attagene cis-factorial HNF6 reporter transcription; actives raise or lower the signal. Summed up:
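Twenty-four-hour chemical treatment of reporter-transfected HepG2 cells precedes RNA isolation, DNase-treated reverse transcription and PCR of reporter sequences. Labelled fragments are sized by capillary electrophoresis and fitted bidirectionally versus DMSO.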

In assay [15] the target is Heat shock factor protein 1 (Homo sapiens) (UniProt Q00613). The assay is described as follows: ATG_HSE_CIS: Attagene CIS-FACTORIAL HepG2 Assay for human Heat Shock Transcription Factor 1 (HSE) (AID 2282953). The conditions noted are these: HepG2 HSE cis-reporter, Attagene RNA transcription; actives raise or lower the signal. In a few lines:
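Read-out: fluorescence of reporter-specific RT-PCR fragments separated by capillary electrophoresis. HepG2 carrying transfected cis-element reporter units; 24 h dosing; activity fitted in both directions relative to DMSO baseline.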

Assay [16] in a line: ATG_MRE_CIS: Attagene CIS-FACTORIAL HepG2 Assay for human Metal Responsive Element (MRE) (AID 2282954). Particulars: HepG2 MRE cis-reporter transcription, Attagene multiplex; actives raise or lower the signal. Summed up: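 Readout: capillary electrophoresis of 6-FAM-labelled, HpaI-digested RT-PCR reporter products. System: HepG2 cells carrying transient multiplexed cis reporters, dosed 24 h. Analysis: bidirectional fit, DMSO baseline.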

Assay [17] is described as follows: ATG_PBREM_CIS: Attagene CIS-FACTORIAL HepG2 Assay for human Phenobarbital-responsive Enhancer Module (PBREM) (AID 2282955). Particulars: HepG2 PBREM cis-reporter, Attagene multiplexed transcription; actives raise or lower the signal. In a few lines: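 HepG2 cells transiently transfected with multiple cis-regulated reporter units measure endogenous transcription factor activity; 24 h compound exposure. Reporter mRNA quantified by RT-PCR, fluorescent labelling, HpaI digestion and capillary electrophoresis; bidirectional fit versus DMSO.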

Assay [18] can be described thus: ATG_ERE_CIS: Attagene CIS-FACTORIAL HepG2 Assay for Estrogen Response Element (ERE) (AID 2282940). Particulars: HepG2 ERE cis-reporter, Attagene RNA transcript; actives raise or lower the signal. In a few lines: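 Readout: reporter mRNA induction by RT-PCR, FAM-labelled primer extension, HpaI digestion and capillary electrophoresis, 24 h after dosing transfected HepG2 cells. Endogenous transcription factors act on cis-element-regulated reporters. Gain or loss fitted against DMSO.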

Assay [19] in a line: ATG_GLI_CIS: Attagene CIS-FACTORIAL HepG2 Assay for human Zinc Finger Protein GLI1 (AID 2282945). The conditions noted are these: HepG2, Attagene cis-factorial reporter mRNA, GLI element; actives raise or lower the signal. In a few lines: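 HepG2 cells transiently transfected with cis-promoter multiplexed reporter units report endogenous transcription factor activity. After 24 h chemical exposure, reporter mRNA was quantified by RT-PCR, 6-FAM labelling, HpaI digestion and capillary electrophoresis, with bidirectional fitting against DMSO.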

Assay [20] in a line: ATG_GRE_CIS: Attagene CIS-FACTORIAL HepG2 Assay for human Glucocorticoid Response Elements (GRE) (AID 2282947). The conditions noted are these: HepG2 GRE cis-reporter, Attagene multiplex mRNA; actives raise or lower the signal. Summed up: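 HepG2, transient cis-reporter transfection, 24 h. Reporter mRNA: RT-PCR then CE, fluorescence. Fit both directions vs DMSO.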

Chain of Heat shock factor protein 1 (Homo sapiens) (Q00613 whole entry, looked up, the tested form may be a part): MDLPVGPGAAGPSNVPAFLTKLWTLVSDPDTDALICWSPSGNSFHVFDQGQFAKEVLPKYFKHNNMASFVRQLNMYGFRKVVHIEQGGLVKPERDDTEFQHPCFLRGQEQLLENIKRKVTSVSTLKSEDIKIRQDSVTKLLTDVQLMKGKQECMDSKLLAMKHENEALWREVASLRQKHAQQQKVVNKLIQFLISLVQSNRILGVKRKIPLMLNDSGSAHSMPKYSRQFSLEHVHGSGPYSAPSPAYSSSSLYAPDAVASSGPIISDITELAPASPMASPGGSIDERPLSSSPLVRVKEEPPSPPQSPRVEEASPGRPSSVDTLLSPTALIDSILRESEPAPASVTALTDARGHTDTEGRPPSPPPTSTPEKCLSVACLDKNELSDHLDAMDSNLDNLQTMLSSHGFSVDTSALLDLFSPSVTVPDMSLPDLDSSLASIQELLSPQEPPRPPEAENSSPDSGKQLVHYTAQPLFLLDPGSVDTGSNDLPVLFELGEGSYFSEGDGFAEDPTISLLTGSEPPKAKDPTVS
Chain of Bile acid receptor (Homo sapiens) (Q96RI1 whole entry, looked up): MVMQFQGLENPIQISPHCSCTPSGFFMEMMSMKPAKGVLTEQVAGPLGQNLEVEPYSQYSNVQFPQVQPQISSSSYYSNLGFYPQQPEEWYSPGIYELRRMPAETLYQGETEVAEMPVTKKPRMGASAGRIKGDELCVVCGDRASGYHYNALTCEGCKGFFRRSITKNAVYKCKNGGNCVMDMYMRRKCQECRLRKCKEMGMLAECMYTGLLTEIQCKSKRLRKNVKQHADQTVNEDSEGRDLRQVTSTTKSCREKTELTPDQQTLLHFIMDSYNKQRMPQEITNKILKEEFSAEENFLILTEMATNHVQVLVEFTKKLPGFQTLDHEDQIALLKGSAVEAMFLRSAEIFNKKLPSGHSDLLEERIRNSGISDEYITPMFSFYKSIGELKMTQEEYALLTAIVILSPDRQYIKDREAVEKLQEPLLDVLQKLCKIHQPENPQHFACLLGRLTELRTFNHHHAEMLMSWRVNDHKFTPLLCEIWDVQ
Chain of Hepatocyte nuclear factor 3-beta (Homo sapiens) (Q9Y261 whole entry, looked up): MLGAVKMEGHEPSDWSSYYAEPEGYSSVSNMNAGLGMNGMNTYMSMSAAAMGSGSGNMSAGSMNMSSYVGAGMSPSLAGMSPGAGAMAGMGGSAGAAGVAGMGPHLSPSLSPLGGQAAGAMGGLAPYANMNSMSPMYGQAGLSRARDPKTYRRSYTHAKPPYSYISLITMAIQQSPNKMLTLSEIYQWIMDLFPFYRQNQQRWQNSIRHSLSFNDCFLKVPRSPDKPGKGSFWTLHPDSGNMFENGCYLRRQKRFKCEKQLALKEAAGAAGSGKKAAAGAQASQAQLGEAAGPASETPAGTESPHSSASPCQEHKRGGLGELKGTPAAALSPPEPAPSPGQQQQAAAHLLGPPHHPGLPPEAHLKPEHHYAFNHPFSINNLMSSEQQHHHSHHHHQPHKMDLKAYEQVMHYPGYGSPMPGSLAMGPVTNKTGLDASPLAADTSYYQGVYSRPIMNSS
Chain of Hypoxia-inducible factor 1-alpha (Homo sapiens) (Q16665 whole entry, looked up): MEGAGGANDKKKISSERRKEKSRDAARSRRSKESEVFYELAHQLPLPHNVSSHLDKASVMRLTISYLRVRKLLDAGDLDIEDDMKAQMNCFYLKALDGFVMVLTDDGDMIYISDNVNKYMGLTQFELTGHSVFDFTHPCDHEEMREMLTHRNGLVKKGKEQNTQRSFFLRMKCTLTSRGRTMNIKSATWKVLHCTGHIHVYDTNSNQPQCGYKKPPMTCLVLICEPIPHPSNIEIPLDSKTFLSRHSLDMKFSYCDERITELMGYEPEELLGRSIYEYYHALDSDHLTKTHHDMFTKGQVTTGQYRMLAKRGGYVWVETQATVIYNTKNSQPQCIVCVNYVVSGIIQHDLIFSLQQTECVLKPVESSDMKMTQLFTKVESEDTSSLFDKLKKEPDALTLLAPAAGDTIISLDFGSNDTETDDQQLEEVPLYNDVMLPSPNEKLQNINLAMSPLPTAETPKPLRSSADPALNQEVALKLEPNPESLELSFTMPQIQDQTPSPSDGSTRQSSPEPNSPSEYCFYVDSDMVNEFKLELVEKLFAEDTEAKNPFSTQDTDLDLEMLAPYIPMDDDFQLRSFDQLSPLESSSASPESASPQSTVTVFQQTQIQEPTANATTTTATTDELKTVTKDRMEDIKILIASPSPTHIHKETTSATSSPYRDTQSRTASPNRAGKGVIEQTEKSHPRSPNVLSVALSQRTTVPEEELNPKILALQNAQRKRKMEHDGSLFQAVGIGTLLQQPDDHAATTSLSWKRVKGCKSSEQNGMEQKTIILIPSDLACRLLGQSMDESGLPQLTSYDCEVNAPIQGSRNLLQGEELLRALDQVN
Chain of Hepatocyte nuclear factor 6 (Homo sapiens) (Q9UBC0 whole entry, looked up, the tested form may be a part): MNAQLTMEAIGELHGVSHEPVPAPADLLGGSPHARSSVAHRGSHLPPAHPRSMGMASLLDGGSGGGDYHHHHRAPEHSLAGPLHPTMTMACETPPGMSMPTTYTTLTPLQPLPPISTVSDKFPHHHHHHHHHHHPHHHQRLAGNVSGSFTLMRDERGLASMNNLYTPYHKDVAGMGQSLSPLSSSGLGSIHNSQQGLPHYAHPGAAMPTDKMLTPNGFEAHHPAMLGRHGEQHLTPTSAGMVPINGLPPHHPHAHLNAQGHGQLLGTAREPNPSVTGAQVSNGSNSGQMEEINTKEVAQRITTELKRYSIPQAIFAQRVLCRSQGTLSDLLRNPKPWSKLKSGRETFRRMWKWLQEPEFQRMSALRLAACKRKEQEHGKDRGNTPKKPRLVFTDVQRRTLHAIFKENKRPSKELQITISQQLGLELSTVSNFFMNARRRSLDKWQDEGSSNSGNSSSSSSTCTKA

By AC50 is commonly meant the concentration at which the activity in the assay is half-maximal. On to `CCN(CC)CCOc1ccc(C(=C(Cl)c2ccccc2)c2ccccc2)cc1`, for which the AC50 in assay [1] is 11.9 µM (active); in assay [3], 6.34 µM (active); in assay [8], 17.6 µM (active); in [9], 5.65 µM (active) and 4.78 µM (active); in assay [13], 9.35 µM (active); in [14], 11.4 µM (active). Also, the results for the AC50 in assay [15] and in assay [16] were 14.3 µM (active) and 13.8 µM (active), respectively. Also, the outcome in assay [1], in assay [2], in assay [3], in assay [4], in assay [5] and in [6] was inactive. Besides, the call in [7], in assay [8], in assay [9], in [10], in assay [11] and in assay [12] was inactive. Moreover, the result in [13], in assay [14], in [15], in assay [16] and in [17] was inactive.

Consider `CN(C)CCCN(C)CCCN(C)C`, for which the outcome in assay [1], in [2], in [3], in assay [4], in [18] and in [5] was inactive. Further, the call in [6], in assay [7], in [8], in assay [19], in assay [9] and in [20] was inactive. Besides, the result in assay [10], in assay [11], in assay [12], in assay [13], in assay [14] and in assay [15] was inactive. Further, the compound was classed as inactive in assay [16].

`Oc1ccc(O)cc1`: the outcome in [1], in assay [2], in [3], in [4], in assay [5] and in assay [6] was inactive. Besides, the result in [7], in assay [8], in [19], in [10], in [11] and in [12] was inactive. The call in assay [14], in [15], in [16] and in assay [17] was inactive. In addition, the AC50 in assay [18] is 35.6 µM (active).

With `O=C(NS(=O)(=O)/C=C/c1cccs1)c1ccc(F)cc1Br`, the result in [1], in assay [2], in [3], in [4], in assay [18] and in [5] was inactive. In addition, the outcome in [6], in assay [7], in [8], in assay [19], in assay [9] and in assay [10] was inactive. Also, the compound was classed as inactive in assay [11], in assay [12], in assay [13], in assay [14], in assay [15] and in assay [16]. Besides, the outcome in [17] was inactive.

The values above are taken from PubChem BioAssay (EPA / NIEHS).
